Laboratory results: PubChem BioAssay (NCATS)
Results filed as inconclusive are left out. Activity calls are given as the source filed them. Unless noted, calls come from the whole dose curve; as a rule, active = well fitted curve in the direction sought with a large enough effect; inconclusive = small, poorly fitted or top-dose-only effect, or another doubt; inactive = no such curve, though single readings can be large; an effect the other way counts as inactive or inconclusive.

Experiments:
[1] = molecular target: Aldehyde dehydrogenase, mitochondrial (Homo sapiens) (UniProt P05091); assay: qHTS for Inhibitors of the Aldehyde Dehydrogenase Family (ALDH2) Confirmatory screens (AID 2061303; active = well fitted inhibition curve with a large enough effect; title and protocol of this record describe different tests; note: nearly all actives have a fitted effect of over 45% in size; note: potency is the fitted concentration of half-maximal effect)
[2] = qHTS for Inhibitors of the Aldehyde Dehydrogenase Family (ALDH1A2, ALDH1A3, ALDH2, ALDH3A1) (AID 2061307); note: nearly all actives have a fitted effect of over 50% in size; for Potency: test system not described further here; potency is the fitted concentration of half-maximal effect
[3] = molecular target: Aldehyde dehydrogenase, mitochondrial (Homo sapiens) (UniProt P05091); assay: qHTS for Inhibitors of the Aldehyde Dehydrogenase Family (ALDH2) Primary screen (AID 2061308);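 note: plate controls were vehicle for no effect and reference inhibitor for full effect; nearly all actives have a fitted effect of over 55% in size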
[4] = molecular target: Retinaldehyde dehydrogenase 3 (Homo sapiens) (UniProt P47895); assay: qHTS for Inhibitors of the Aldehyde Dehydrogenase Family (ALDH1A3) Primary screen (AID 2061315);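 note: plate controls were DMSO vehicle for no effect and reference inhibitor for full effect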
[5] = molecular target: Retinal dehydrogenase 2 (Homo sapiens) (UniProt O94788); assay: qHTS for Inhibitors of the Aldehyde Dehydrogenase Family (ALDH1A2) Confirmation screens (AID 2061314); note: nearly all actives have a fitted effect of over 65% in size; note: potency is the fitted concentration of half-maximal effect
[6] = molecular target: Aldehyde dehydrogenase 1A1 (Homo sapiens) (UniProt P00352); assay: qHTS for Inhibitors of the Aldehyde Dehydrogenase Family (ALDH1A1) Confirmatory screens (AID 2061316); note: nearly all actives have a fitted effect of over 65% in size; note: potency is the fitted concentration of half-maximal effect
[7] = BET inhibitor-based combinations targeting novel dependencies in MECOM-rearranged (r) AML: SET-2 cell line (AID 2202231); settings: SET-2 AML cells viability, CellTiter-Glo luminescence, 48 h; viability: active compounds read low, series mostly up to about 46 µM;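 note: plate controls were DMSO treated cells for no effect and wells without cells for full effect; nearly all actives have a fitted effect of over 35% in size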
Method in brief: (§1)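 Luminescent ATP readout (CellTiter-Glo) after 48 hr drug exposure gives viability. Curves span 11 concentrations and are normalized to DMSO and empty wells. Activity is reported as area under the curve and its Z-transform within each cell line.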

[8] = BET inhibitor-based combinations targeting novel dependencies in MECOM-rearranged (r) AML: OCI-AML3 cell line (AID 2202232); settings: Potency: OCI-AML3 viability;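 note: series mostly up to about 46 µM; plate controls were DMSO vehicle wells for no effect and wells without cells for full effect; nearly all actives have a fitted effect of over 35% in size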
Method in brief: as §1

[9] = BET inhibitor-based combinations targeting novel dependencies in MECOM-rearranged (r) AML: MV-4-11 cell line (AID 2202233); note: potency is the fitted concentration of half-maximal effect; nearly all actives have a fitted effect of over 45% in size
Method in brief: (§2)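 Luminescent ATP readout (CellTiter-Glo, 15 min at room temperature) after 48 hr drug exposure gave viability. Dose-response curves, normalized to DMSO and empty-well controls, were summarized as area under the curve and its mean-centred Z-score.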

[10] = BET inhibitor-based combinations targeting novel dependencies in MECOM-rearranged (r) AML: HNT-34 cell line (AID 2202234);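 note: plate controls were vehicle wells for no effect and cell-free wells for full effect; nearly all actives have a fitted effect of over 35% in size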
Method in brief: as §2

[11] = BET inhibitor-based combinations targeting novel dependencies in MECOM-rearranged (r) AML: UCSD-AML1 cell line (AID 2202235);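 note: series mostly up to about 46 µM; plate controls were DMSO vehicle wells for no effect and blank wells for full effect; nearly all actives have a fitted effect of over 40% in size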
Method in brief: as §2

[12] = BET inhibitor-based combinations targeting novel dependencies in MECOM-rearranged (r) AML: AML-191 cell line (AID 2202236;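 note: plate controls were vehicle wells for no effect and wells without cells for full effect; nearly all actives have a fitted effect of over 35% in size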)
Method in brief: as §1

[13] = BET inhibitor-based combinations targeting novel dependencies in MECOM-rearranged (r) AML: AML-194 cell line (AID 2202237;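 note: plate controls were vehicle wells for no effect and wells without cells for full effect; nearly all actives have a fitted effect of over 40% in size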)
Method in brief: as §1

[14] = molecular target: Retinaldehyde dehydrogenase 3 (Homo sapiens) (UniProt P47895); assay: qHTS for Inhibitors of the Aldehyde Dehydrogenase Family (ALDH1A3) Confirmatory screens (AID 2061311); note: nearly all actives have a fitted effect of over 60% in size; note: potency is the fitted concentration of half-maximal effect
[15] = molecular target: Retinaldehyde dehydrogenase 3 (Homo sapiens) (UniProt P47895); assay: qHTS for Inhibitors of the Aldehyde Dehydrogenase Family (ALDH1A3) Validation screen (AID 2061312); note: potency is the fitted concentration of half-maximal effect; nearly all actives have a fitted effect of over 45% in size

O=C([C@H](Cc1ccc(O[S+](=O)([O-])c2cccc3cccnc23)cc1)N[S+](=O)([O-])c1ccccn1)N1CCN(c2ccccc2)CC1
inactive: Potency [1] | Potency [2] | Potency [3] | Potency [4]

CC1CC(O)CC(C)(C)C1(O)CCO (configuration not stated)
inactive: Potency [1] | Potency [2] | Potency [3] | Potency [5] | Potency [6]

COc1ccc(-n2cnc3cc(C(=O)N4CCCCC4)ccc32)cc1
active: Potency [9] 18.6 µM
inactive: Potency [1] | Potency [2] | Potency [3] | Potency [4] | Potency [6] | viability [7] 112% | Potency [8] | Potency [10] | Potency [11] | Potency [12] | Potency [13]

COc1ccc(C2Nc3ccccc3C(=O)N2CC(C)(C)C)cc1COc1ccc(NC(C)=O)cc1 (configuration not stated)
active: Potency [1] 11.2 µM | Potency [2] 1.59 µM | Potency [14] 15.8 µM | Potency [5] 31.6 µM | Potency [6] 25.2 µM
inactive: Potency [4]

COc1ccc(-n2ccnc(NCc3ccc(Cl)cc3)c2=O)cc1
active: Potency [1] 14.1 µM
inactive: Potency [2] | Potency [14] | Potency [5]

CC(C)(C)OC(=O)N1CCN(c2ccc(NCc3ccc(-c4ccc(C(C)(C)C)cc4)o3)cc2)CC1
active: Potency [6] 10.1 µM
inactive: Potency [1] | Potency [2] | Potency [3]

COc1ccccc1-c1cc(-c2ccccc2OC)c2onc(C)c2n1
inactive: Potency [1] | Potency [2] | Potency [5]
active: Potency [14] 25.1 µM

CCn1cc2nc(SCc3ccc(C)cc3)n(CCc3ccccc3)c(=O)c2n1
active: Potency [1] 14.1 µM | Potency [2] 10 µM | Potency [14] 0.447 µM | Potency [5] 7.94 µM

Cc1cc(F)ccc1[C@H]1C[C@@H](N2CCN3C(=O)CC[C@H]3C2)CCN1C(=O)N(C)[C@H](C)c1cc(C(F)(F)F)cc(C(F)(F)F)c1
inactive: Potency [1] | Potency [2] | Potency [14] | Potency [5] | Potency [4] | Potency [6]
active: Potency [15] 7.94 µM

Cc1cc2c(c(=O)[nH]1)OC(C(O)CC(C)C)O2 (configuration not stated)
inactive: Potency [1] | Potency [2] | Potency [14]

CCOc1ccc(-c2nc(CSCC(=O)N3CCN(c4cccc(C(F)(F)F)c4)CC3)c(C)o2)cc1
active: Potency [1] 8.91 µM | Potency [2] 7.94 µM | Potency [14] 2 µM

O=Cc1c(-c2ccccc2)no[n+]1[O-]
inactive: Potency [4]
active: Potency [1] 14.2 µM | Potency [2] 0.565 µM | Potency [14] 4 µM | Potency [5] 11.3 µM | Potency [6] 0.504 µM

O=C(CN1C(=O)N/C(=C\c2cccn2-c2cccc(C(=O)O)c2)C1=O)Nc1ccc(F)cc1
inactive: Potency [1] | Potency [2] | Potency [14] | Potency [5] | Potency [4]
